The values that follow come from PubChem BioAssay (NCATS).

The subject of one assay is PC49. Kind of assay: qHTS profiling for inhibitors of Plasmodium falciparum proliferation (AID 504749).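 Further: 0% = DMSO vehicle and full inhibition = artemisinin control.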 The note with it: P. falciparum in erythrocytes, SYBR Green DNA, 72 h; series mostly up to 28.7 µM. An outline of the steps: (§1)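 SYBR Green fluorescence (ex 485 nm, em 535 nm) reports parasite DNA after 72 h compound exposure of infected red cells at 0.3% parasitemia, 2.5% hematocrit; signal normalized to 0.29 uM artemisinin and vehicle wells.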
On the technique in general: In qHTS, concentration-response curves come from the screen itself.

Another assay deals with SC27B. Described as above. The note with it: P. falciparum in erythrocytes, SYBR Green DNA, 72 h; series mostly up to 28.7 µM. An outline of the steps:
as §1

A further assay deals with TAB109. Described as above. The note with it: P. falciparum in erythrocytes, SYBR Green DNA, 72 h; series mostly up to 28.7 µM. The gist of the method:
as §1

The subject of the next assay is TAB165. The description is as above. The note with it: P. falciparum in erythrocytes, SYBR Green DNA, 72 h; series mostly up to 28.7 µM. An outline of the steps: as §1
Another assay has as its system W2. Described as above. The note with it: P. falciparum in erythrocytes, SYBR Green DNA, 72 h; series mostly up to 28.7 µM. An outline of the steps: as §1
A further assay deals with HaCat. Kind of assay: Cytotoxic Profiling of Annotated Libraries Using Quantitative High-Throughput Screening (AID 1296008). Further: potency means the concentration at half of the fitted maximal effect. On max response: on the % scale 0 is the no-effect control and ±100 the full control effect. The note with it: Five cell lines viability, CellTiter-Glo ATP luminescence, 48-72 h; max response: hits give low values. An outline of the steps:
(§2)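 Cells exposed to compounds for 48 or 72 hr at 37 degrees Celsius. Viability read as ATP-coupled luminescence with CellTiter-Glo after 10 min at room temperature.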
Background: Cellular ATP, detected with luciferase, serves as a proxy for viable cell number.

The subject of another assay is KB-3-1. The assay is described as above. Particulars: Five cell lines viability, CellTiter-Glo ATP luminescence, 48-72 h; max response: hits give low values. An outline of the steps: as §2
For a further assay, the system named is HEK293. Described as above. The note with it: Five cell lines viability, CellTiter-Glo ATP luminescence, 48-72 h; max response: hits give low values. The gist of the method: as §2
The test system of the next assay is TAB113. In words: qHTS profiling for inhibitors of Plasmodium falciparum proliferation (AID 504749).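 Further: 0% = DMSO vehicle and full inhibition = artemisinin control.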 The note with it: P. falciparum in erythrocytes, SYBR Green DNA, 72 h; series mostly up to 28.7 µM. The gist of the method: as §1

Each structure is given as a SMILES string. Values joined by “and” are separate entries in the source; they are usually repeats but may differ in a detail not shown here. Equal values may be shown once. Inconclusive results are not listed. Unmarked numbers belong to inactive results. Active and inactive are the calls of the source. The call rests on the fitted dose curve; in most records, active means well fitted inhibition curve with a large enough effect; inconclusive means small, poorly fitted or top-dose-only effect; inactive means flat fitted curve, though single readings scatter.
Further: nearly all actives have a fitted effect of over 60% in size.

Take `CCCCCN(C)CCC(O)(P(=O)(O)O)P(=O)(O)O`: the compound was classed as inactive in the assay on PC49 and in the assay with TAB109. The Potency entry in the assay with SC27B, in the assay with TAB165 and in the assay with W2 was “inactive” in each case.

Regarding `c1ccc2c(Cc3c[nH]c4ccccc34)c[nH]c2c1`, the outcome in the assay with HaCat was inactive. The max response with KB-3-1 was -13.3%.

As to `CCc1ccc(C=C2SC(=S)NC2=O)cc1`, the max response in the assay with HEK293 is -22.6%; in the assay with HaCat it was -1.5%; in the assay on KB-3-1, -5.67%.

On to `Oc1ccc(C2=Cc3ccc(O)cc3OC2)cc1`, for which the Potency in the assay with HEK293 is 9.35 µM (active); with KB-3-1 it was 16.6 µM (active).

Take `O=C(NOCC(O)CO)c1cc(Br)c(F)c(F)c1Nc1ccc(I)cc1F` (stereo not drawn): the max response in the assay with HEK293 was 0.434%; in the assay on KB-3-1 it was -16.7%.

Consider `O=C(O)c1cc(O)c2c(c1)C(=O)c1cccc(O)c1C2=O`, for which the max response with HEK293 is -16.6%; in the assay with KB-3-1, 0.608%. Further, in the assay on HaCat, the result was inactive.

`C[C@]12CC[C@@H]3c4ccc(O)cc4C[C@@H](CCCCCCCCCS(=O)CCCC(F)(F)C(F)(F)F)[C@H]3[C@H]1CC[C@H]2O` (stereo partly drawn): the max response with HaCat was 0.837%; with KB-3-1, 4.81%.

As for `CC(C)n1cnc2c(NCCCCCCNC(=O)OC(C)(C)C)nc(NCCO)nc21`, the Potency in the assay with HEK293 is 14.8 µM (active). In the assay on HaCat, the max response is -3.35%.

`Cc1ccc(F)c(NC(=O)Nc2ccc(-c3cccc4[nH]nc(N)c34)cc2)c1`: in the assay with HaCat, the max response is 2.26%.

In the case of `O=C1NC(=O)C(=Cc2ccc3nccnc3c2)S1`, the results for the max response in the assay on HEK293, in the assay on HaCat and in the assay on KB-3-1 were -10.3%, -12.7% and -0.874%, respectively.

For the compound `COc1cc(N2CCC(N3CCN(C)CC3)CC2)ccc1Nc1ncnc(Nc2ccccc2S(=O)(=O)C(C)C)n1`, the Potency in the assay with HEK293 is 14.6 µM (active); with HaCat, 7.31 µM (active); in the assay on KB-3-1 it was 8.33 µM (active).

Turning to `c1ccc2c(-c3cnn4cc(-c5ccc(N6CCNCC6)cc5)cnc34)ccnc2c1`, in the assay on KB-3-1, the Potency is 3.32 µM (active).

`Clc1ccc(C(c2ccc(Cl)cc2)n2cc[n+](CC(OCc3ccc(Cl)cc3Cl)c3ccc(Cl)cc3Cl)c2)cc1` (stereo not drawn): the Potency in the assay with HEK293 was 14.8 µM (active); with KB-3-1, 18.7 µM (active).

For `CN(C)Cc1ccc(-c2nc3cccc4c3n2CCNC4=O)cc1`, the max response in the assay with HaCat is -6.01% and -9.35%.

`CC1(C)CCC2=C(O1)c1ccccc1C(=O)C2=O`: the call in the assay with HaCat was inactive. Further, the max response in the assay with KB-3-1 is 7.27%.

For the compound `COc1ccc(-n2c(C)c([N+](=O)[O-])c3ccc(O)cc32)cc1`, the max response was -7.19% with HEK293, -25.5% with HaCat and -1.9% in the assay on KB-3-1.

Turning to `COc1ccc(Cc2nccc3cc(OC)c(OC)cc23)cc1OC`, the compound was called inactive in the assay on PC49 and in the assay on TAB109. Besides, the Potency result with SC27B, in the assay with TAB113, in the assay with TAB165 and in the assay with W2 was “inactive” throughout.
